# Inconclusive results are not listed. Values without a mark were called inactive. The source made the active and inactive calls. Calls follow the shape of the dose curve; as a rule, active = well fitted cell-killing curve with a large enough effect; inconclusive = small, poorly fitted or top-dose-only effect, or effect the other way; inactive = no such curve, though single readings can be large or run the other way.
# Assay: Viability qHTS for spleen associated tyrosine kinase inhibitor (SYKi) drug resistant MV4-11 cells (AID 1963824); also: nearly all actives have a fitted effect of over 35% in size
# Conditions: SYKi-resistant MV4-11 viability, CellTiter-Glo, 72 h; series mostly up to 45 µM; viability, % of control: at the top concentration
# Method in brief: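 SYK inhibitor-resistant MV4-11 AML cells, 500 per well, added to predispensed compounds and incubated 72 hr at 37 C, 5% CO2. Viability measured by CellTiter-Glo luminescence after 10 min at room temperature.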
# Potency is read from the fitted curve at half-maximal effect.
SMILES,"viability, % of control",Potency
CC(C)(Cc1ccccc1)NCC(O)c1ccc(O)c(NS(C)(=O)=O)c1 (stereo not given),59.2%,
CC(=O)O[C@@]12CO[C@@H]1C[C@H](O)[C@@]1(C)C(=O)[C@H](O)C3=C(C)[C@@H](OC(=O)[C@H](O)[C@@H](NC(=O)OC(C)(C)C)c4ccccc4)C[C@@](O)([C@@H](OC(=O)c4ccccc4)[C@H]21)C3(C)C,,2.4 nM (active)
CC(/C=C/C1(O)C(C)(C)CC(O)CC1(C)O)OC1OC(CO)C(O)C(O)C1O (stereo not given),103% [at 17.3 µM],
CC(C)OC(=O)OCOP(=O)(COC(C)Cn1cnc2c(N)ncnc21)OCOC(=O)OC(C)C (stereo not given),,2060 nM (active)
O=C(/C=C/c1ccccc1)OCC1=CC[C@@H]2C(C(=O)O)=CO[C@@H](O[C@@H]3O[C@H](CO)[C@@H](O)[C@H](O)[C@H]3O)[C@H]12,89.3% [at 17.3 µM],
COc1cc(O)cc(C)c1C(=O)OC1C(CO)OC(n2ccc(=O)[nH]c2=O)C1OC(C)=O (stereo not given),68.9% [at 17.3 µM],
C[C@H](O)[C@H](O)[C@H]1CNc2nc(N)[nH]c(=O)c2N1,93.9%,
Nc1ncnc2c1nc(Cl)n2C1OC2COP(=O)(O)OC2C1O (stereo not given),,461 nM (active)
CC(CCC1C(C(=O)O)=CC(=O)CC1(C)C)O[C@@H]1O[C@H](CO)[C@@H](O)[C@H](O)[C@H]1O (stereo not given in full),85.5%,
CC1(C)CC2C3=CCC4C5(C)CCC(OC6OC(C(=O)O)C(O)C(O)C6OC6OC(CO)C(O)C(O)C6OC6OC(CO)C(O)C(O)C6O)C(C)(CO)C5CCC4(C)C3(C)CCC2(C)C(OC2OCC(O)C(OC3OC(CO)C(O)C(O)C3O)C2O)C1O (stereo not given),112% [at 9.25 µM],
CC(C)CC1(C(=O)OCc2ccc(O[C@@H]3O[C@H](CO)[C@@H](O)[C@H](O)[C@H]3O)cc2)CC(=O)OC(C(=O)O)CC(=O)OCC2OC(O1)C(OC(=O)/C=C/c1ccc(O)cc1)C(O)C2O (stereo not given in full),89.5% [at 9.25 µM],
C=C(C(=O)O)C1CC2=C(C)C(=O)CC2C(C)CC1O (stereo not given),,3660 nM (active)
Nc1ncnc2c1nc(Cl)n2C1O[C@H](CO)[C@@H](O)[C@H]1O (stereo not given in full),,146 nM (active)
C[C@@H]1O[C@@H](O[C@H]2[C@H](OC(C#N)c3ccc(O)cc3)O[C@H](CO)[C@@H](O)[C@@H]2O)[C@H](O)[C@H](O)[C@H]1O (stereo not given in full),85.1% [at 17.3 µM],
C[C@H](/C=C/[C@@]1(O)[C@H](C)CC(=O)CC1(C)C)O[C@@H]1O[C@H](CO[C@@H]2OC[C@@H](O)[C@H](O)[C@H]2O)[C@@H](O)[C@H](O)[C@H]1O,85.1% [at 17.3 µM],
CCCCc1nc(C)c(CC(=S)N(C)C)c(=O)n1Cc1ccc(-c2ccccc2-c2nn[nH]n2)cc1,81.2%,
CN1c2ccccc2C(=O)N2CCC3c4ccccc4NC3C21 (stereo not given),,1800 nM (active)
CCC/C=C/c1cc2c(C=O)c(O)c(CC=C(C)C)cc2o1,,16400 nM (active)
C[C@@H]1O[C@@H](O[C@H]2[C@H](OC(=O)[C@]34CCC(C)(C)C[C@H]3C3=CCC5[C@@]6(C)C[C@H](O)[C@H](O[C@@H]7O[C@H](CO[C@@H]8OC[C@H](O)[C@H](O)[C@H]8O)[C@@H](O)[C@H](O)[C@H]7O)C(C)(C)C6CC[C@@]5(C)[C@]3(C)C[C@H]4O)OC[C@@H](O)[C@@H]2O)[C@H](O)[C@H](O[C@@H]2OC[C@](O)(CO)[C@H]2O)[C@H]1O[C@@H]1OC[C@H](O)[C@H](O[C@@H]2OC[C@@H](O)[C@H](O)[C@H]2O)[C@H]1O (stereo not given in full),85% [at 9.25 µM],
O=C1C(Cc2ccc(O)cc2)N2C(=O)CCN(C(=O)NCc3ccccc3)C2CN1Cc1cccc2ccccc12 (stereo not given),,1840 nM (active)

SMILES,"viability, % of control",Potency
CC1(C)CCCC2(C)C1CC=C1C(=O)OC(O)C12O (stereo not given),56%,
CCC(C)(OC(C)=O)C(=O)O[C@H]1[C@H](OC(C)=O)[C@]2(CO)[C@H](O)[C@H](O)[C@]3(C)C(=CCC4[C@@]5(C)CC[C@H](O[C@@H]6O[C@H](C(=O)O)[C@@H](O)[C@H](O[C@@H]7OC[C@H](O)[C@H](O[C@@H]8OC[C@H](O)[C@H](O)[C@H]8O)[C@H]7O)[C@H]6O[C@@H]6O[C@H](CO)[C@@H](O)[C@H](O)[C@H]6O)C(C)(C)C5CC[C@]43C)[C@@H]2CC1(C)C (stereo not given in full),,2450 nM (active)
C/C=C(\C)C(=O)OC[C@H]1O[C@@H](O[C@H]2[C@@H](O[C@H]3O[C@H](COC(=O)/C(C)=C/C)[C@@H](O)[C@H](O)[C@H]3O[C@@H]3O[C@H](CO)[C@@H](O)[C@H](OC(=O)/C(C)=C/C)[C@H]3O)O[C@H](COC(=O)/C(C)=C/C)[C@@H](O)[C@@H]2O)[C@H](O)[C@@H](O)[C@@H]1O,90.8% [at 9.25 µM],
OC[C@@]1(O)CO[C@@H](OC[C@H]2O[C@@H](OCc3ccccc3)[C@H](O)[C@@H](O)[C@@H]2O)[C@@H]1O,104% [at 17.3 µM],
COc1c(C)c(C(=O)c2ccc(N)c(C(=O)O)c2)n2ccccc12,,inactive
C=C1CC[C@@H]2[C@](C)(CO)[C@H](O)CC[C@@]2(C)[C@@H]1C/C=C1/C(=O)OCC1O (stereo not given in full),,3260 nM (active)
CC1(CCC(=O)O)C(=O)C=CC23CC4CC(OC4(C)C2O)C13 (stereo not given),69.4%,
OCC(Cc1ccccc1)Nc1nc(Oc2ccc3c(c2)CCC3)nc2c1ncn2Cc1ccc(-c2ccccc2)cc1 (stereo not given),,7310 nM (active)
C=C1CC[C@@H]2[C@](C)(CO)[C@H](O)CC[C@@]2(C)[C@@H]1C/C=C1/C(=O)OC[C@@H]1O,,3210 nM (active)
CC12CCC3c4ccc(OC5OC(C(=O)O)C(O)C(O)C5O)cc4CCC3C1CCC2O (stereo not given),97.2%,
Cc1nc2ccc(CN(C)c3ccc(C(=O)NC(CCC(=O)O)C(=O)O)s3)cc2c(=O)[nH]1 (stereo not given),,7.3 nM (active)
COc1ccc2cc(-c3cc(-c4cc(Cl)cc(Cl)c4)nn3C(C)c3ccc(C(=O)NCCC(=O)O)cc3)ccc2c1 (stereo not given),,25900 nM (active)
CC1(CO)CC2C(O)C(=O)C3(CO)CC3(C)C2C1 (stereo not given),98.6%,
C=CC1(C)C=C2CCC3C(C)(C)C(O[C@@H]4O[C@@H](CO)[C@H](O)[C@H]4O)CCC3(C)C2CC1O[C@@H]1O[C@H](C)[C@H](O)[C@H](O)[C@H]1O (stereo not given in full),75.9% [at 17.3 µM],
C[C@@H]1O[C@@H](O[C@H]2[C@@H]3C=CO[C@@H](O[C@@H]4O[C@H](CO)[C@@H](O)[C@H](O)[C@H]4O)[C@@H]3[C@@]3(CO)O[C@@H]23)[C@H](OC(=O)/C=C/c2ccc(O)c(O)c2)[C@H](O)[C@H]1O,78.8% [at 17.3 µM],
O=C(OC1C=C(CO)C2C(OC3OC(CO)C(O)C(O)C3O)OC=CC12)c1ccc(O)cc1 (stereo not given),95.4% [at 17.3 µM],
CNC(=O)c1ccc2cc([C@@]3(O)CCn4cncc43)ccc2c1,67.1%,
O=C(/C=C/c1ccc(O)cc1)OC[C@]12O[C@H]1[C@@H](O)[C@@H]1C=CO[C@@H](O[C@@H]3O[C@H](CO)[C@@H](O)[C@H](O)[C@H]3O)[C@@H]12,103% [at 17.3 µM],
Nc1c(-c2ccccc2)nc(Cl)c2c(O)n[nH]c(=O)c12,69.2%,
COC(=O)c1cc(CN2CCN(C(=N)N)CC2)cc(C(=O)N2CCN(C(=O)c3ccc(C(=N)N)cc3)CC2)c1,106%,

# Source: PubChem BioAssay (NCATS)
